PubChem BioAssay AID1159580 (chemical genetic matrix, 2015)
In all, about 5,500 compounds went through this assay and about 2,000 (36%) were called active. Roughly 18% stayed inconclusive and do not appear here. Cut-off read from the data, not from the text of the source: active = normalized growth mostly below about 0.91 (no sharp cut-off); inconclusive = no clear call, values can overlap the other calls; inactive = mostly above about 0.92. This is one part of the list.

Experiment: chemical genetic growth profiling, strain panel (AID 1159580);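 note: tested at 20 µM; growth read once vehicle control cultures reached saturation at 30 °C; 1 = growth at the plate median or of vehicle wells; lower values mean less growth of the strain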
Conditions: S. cerevisiae deletion strains, growth OD

Measured: normalized growth

CCCCCN=C(N)N/N=C\c1c[nH]c2ccc(OC)cc12
inactive: locus YAL013W, strain DEP1, active compounds read low 1.01 | locus YAL021C, strain ccr4, active compounds read low 0.985 | locus YAL026C, strain drs2, active compounds read low 0.928 | locus YAL030W, strain snc1, active compounds read low 1.01 | locus YBL061C, strain skt5, active compounds read low 1.01 | locus YBR009C, strain hhf1, active compounds read low 0.985 | locus YBR021W, strain FUR4, active compounds read low 0.989 | locus YBR023C, strain chs3, active compounds read low 0.988 | locus YBR171W, strain sec66, active compounds read low 1.03 | locus YBR229C, strain ROT2, active compounds read low 1 | locus YBR231C, strain swc5, active compounds read low 1 | locus YBR279W, strain paf1, active compounds read low 1.01 | locus YCL011C, strain gbp2, active compounds read low 1 | locus YCL016C, strain dcc1, active compounds read low 0.985 | locus YCL029C, strain bik1, active compounds read low 1.03 | locus YCL069W, strain vba3, active compounds read low 1.02 | locus YCR088W, strain abp1, active compounds read low 1.02 | locus YDL005C, strain med2, active compounds read low 1.01 | locus YDL035C, strain GPR1, active compounds read low 0.989 | locus YDL040C, strain nat1, active compounds read low 0.998 | locus YDL074C, strain BRE1, active compounds read low 1.01 | locus YDL101C, strain DUN1, active compounds read low 1.01 | locus YDL134C, strain PPH21, active compounds read low 0.997 | locus YDL185W, strain tfp1, active compounds read low 1.06 | locus YDL192W, strain arf1, active compounds read low 1.03 | locus YDR001C, strain nth1, active compounds read low 1.01 | locus YDR069C, strain doa4, active compounds read low 1.02 | locus YDR101C, strain arx1, active compounds read low 1.02 | locus YDR137W, strain rgp1, active compounds read low 1.07 | locus YDR150W, strain NUM1, active compounds read low 1.02 | locus YDR159W, strain sac3, active compounds read low 0.965 | locus YDR162C, strain NBP2, active compounds read low 0.993 | locus YDR195W, strain ref2 1.01 | locus YDR297W, strain sur2, active compounds read low 1 | locus YDR318W, strain mcm21, active compounds read low 1.02 | locus YDR334W, strain swr1, active compounds read low 1.01 | locus YDR335W, strain msn5, active compounds read low 1.01 | locus YDR388W, active compounds read low 1.03 | locus YDR392W, strain spt3, active compounds read low 0.911 | locus YDR502C, strain sam2, active compounds read low 1 | locus YEL003W, strain gim4, active compounds read low 1.01 | locus YEL037C, strain rad23, active compounds read low 1.01 | locus YEL061C, strain CIN8 (second series), active compounds read low 1.01 | locus YEL061C, strain CIN8, active compounds read low 0.994 | locus YER015W, strain faa2, active compounds read low 0.982 | locus YER016W, strain bim1, active compounds read low 1 | locus YER110C, active compounds read low 1.05 | locus YER111C, strain swi4, active compounds read low 1.02 | locus YER155C, strain BEM2 (second series), active compounds read low 0.968 | locus YER155C, strain BEM2, active compounds read low 1.01 | locus YER167W, strain BCK2, active compounds read low 1.01 | locus YFR010W, strain ubp6, active compounds read low 1.03 | locus YGL078C, strain dbp3, active compounds read low 1.02 | locus YGL086W, strain mad1, active compounds read low 1.01 | locus YGL167C, strain pmr1, active compounds read low 1.01 | locus YGL173C, strain kem1, active compounds read low 1.01 | locus YGL227W, strain vid30, active compounds read low 1.02 | locus YGL240W, strain doc1, active compounds read low 1.01 | locus YGL248W, strain PDE1, active compounds read low 1 | locus YGL253W, strain hxk2, active compounds read low 1.03 | locus YGR078C, strain PAC10, active compounds read low 1.02 | locus YGR135W, strain pre9, active compounds read low 1.02 | locus YGR229C, strain SMI1, active compounds read low 0.997 | locus YGR252W, strain gcn5, active compounds read low 1.01 | locus YHR013C, strain ard1, active compounds read low 1.03 | locus YHR027C, strain rpn1, active compounds read low 1 | locus YHR030C, strain SLT2, active compounds read low 1.01 | locus YHR079C, strain IRE1 (second series), active compounds read low 1.01 | locus YHR094C, strain hxt1, active compounds read low 1.02 | locus YHR129C, strain ARP1, active compounds read low 0.999 | locus YHR142W, strain chs7, active compounds read low 0.993 | locus YHR200W, strain rpn10, active compounds read low 1.04 | locus YIL066C, strain RNR3, active compounds read low 0.996 | locus YIL073C, strain SPO22, active compounds read low 1.02 | locus YIL125W, strain kgd1, active compounds read low 1.01 | locus YIR030C, strain dcg1, active compounds read low 1.02 | locus YJL092W, strain hpr5, active compounds read low 1.01 | locus YJL095W, strain BCK1 (second series), active compounds read low 1.01 | locus YJL095W, strain BCK1, active compounds read low 0.987 | locus YJL115W, strain asf1, active compounds read low 1 | locus YJL129C, strain trk1, active compounds read low 1.02 | locus YJL134W, strain LCB3, active compounds read low 1.01 | locus YJL154C, strain vps35, active compounds read low 1.01 | locus YJL164C, strain tpk1, active compounds read low 0.978 | locus YJL166W, strain qcr8, active compounds read low 1.02 | locus YJL168C, strain set2, active compounds read low 1.02 | locus YJL187C, strain SWE1 (second series), active compounds read low 1 | locus YJL187C, strain SWE1, active compounds read low 1
